Measured values taken from PubChem BioAssay (EPA / NIEHS).
Results filed as inconclusive are left out. Activity calls are given as the source filed them. The calls were made as follows, unless noted: active = hit-call score of the fitted dose curve at least 0.9, where 1 is the maximum; inactive = score below 0.9.

Key:
[1] = target: Retinoic acid receptor RXR-alpha (Homo sapiens) (UniProt P19793); assay: ATG_RXRa_TRANS: Attagene TRANS-FACTORIAL HepG2 Assay for human Retinoid X Receptor alpha (RXRa) (AID 2283012; active = hit-call score of the fitted dose curve at least 0.9, where 1 is the maximum)
Sequence of Retinoic acid receptor RXR-alpha (Homo sapiens) (P19793 whole entry, looked up, the tested form may be a part): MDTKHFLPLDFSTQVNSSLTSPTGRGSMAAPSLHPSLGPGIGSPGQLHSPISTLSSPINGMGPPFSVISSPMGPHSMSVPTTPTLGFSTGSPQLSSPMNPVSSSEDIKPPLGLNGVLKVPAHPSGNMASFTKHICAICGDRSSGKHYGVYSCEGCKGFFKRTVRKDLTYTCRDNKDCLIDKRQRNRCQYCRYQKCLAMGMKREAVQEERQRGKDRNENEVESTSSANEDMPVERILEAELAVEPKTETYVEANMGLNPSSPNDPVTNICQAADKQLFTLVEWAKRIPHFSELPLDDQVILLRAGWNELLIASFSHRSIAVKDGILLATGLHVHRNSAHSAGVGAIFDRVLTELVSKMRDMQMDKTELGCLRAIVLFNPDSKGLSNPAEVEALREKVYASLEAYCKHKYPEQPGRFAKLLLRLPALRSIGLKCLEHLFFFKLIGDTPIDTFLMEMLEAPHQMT
Outline: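 Read-out: fluorescent reporter-transcript fragments quantified by capillary electrophoresis after RT-PCR. Transiently transfected HepG2 cells carrying GAL4-UAS reporters and NR-GAL4 chimeras were exposed to chemical for 24 h; activity scored as increase over DMSO.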

[2] = read-out: E-selectin (Homo sapiens) (UniProt P16581); assay: BSK_3C_Eselectin: BioMAP Diversity Plus: 3C Assay for Eselectin Biomarker Activity (AID 2283015); settings: primary human endothelial cells (HUVEC); actives raise or lower the signal;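 also: cell surface E-selectin protein quantified by ELISA 24 h after dosing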
Outline: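 Primary human umbilical vein endothelial cells (3C system), read 24 h after compound addition; E-selectin measured by ELISA. Bidirectional curve fitting against DMSO baseline; cytotoxicity by parallel SRB total-protein staining.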

[3] = read-out: Interleukin-1 alpha (IL1a), IL1A (gene 3552); assay: BSK_BE3C_IL1a: BioMAP Diversity Plus: BE3C Assay for Interleukin-1 alpha (IL1a) Biomarker Activity (AID 2283016); settings: primary human bronchial epithelial cells; actives raise or lower the signal
Outline: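 ELISA read-out of IL-1a from human lung bronchial epithelial primary cells, 24 h post-dose. Gain or loss of signal fitted relative to DMSO negative control.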

[4] = read-out: Monocyte Chemoattractant Protein-1 (MCP1), CCL2 (gene 6347); assay: BSK_3C_MCP1: BioMAP Diversity Plus: 3C Assay for Monocyte Chemoattractant Protein-1 (MCP1) Biomarker Activity (AID 2283017); settings: primary human endothelial cells (HUVEC); actives raise or lower the signal
Outline: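 Human umbilical vein endothelial cells (3C system) exposed to chemicals for 24 h; MCP-1 quantified by ELISA against the DMSO baseline with bidirectional fitting, and parallel SRB staining used to assess cytotoxicity.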

[5] = read-out: Monocyte Chemoattractant Protein-1 (MCP1), CCL2 (gene 6347); assay: BSK_4H_MCP1: BioMAP Diversity Plus: 4H Assay for Monocyte Chemoattractant Protein-1 (MCP1) Biomarker Activity (AID 2283018); settings: primary human endothelial cells (HUVEC); actives raise or lower the signal
Outline: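 HUVEC primary cells, 24 h post-dose, MCP-1 by ELISA. Gain or loss of signal fitted bidirectionally vs DMSO baseline. Cytotoxicity: SRB stain (0.1% after 10% TCA fixation), read 560 nm, parallel cultures.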

[6] = read-out: Human Leukocyte Antigen - DR isotype (HLADR), HLA-DRA (gene 3122); assay: BSK_3C_HLADR: BioMAP Diversity Plus: 3C Assay for Human Leukocyte Antigen - DR isotype (HLADR) Biomarker Activity (AID 2283019); settings: primary human endothelial cells (HUVEC); actives raise or lower the signal
Outline: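 HUVEC monoculture, HLA-DR measured by ELISA 24 h after chemical dosing. Fitted bidirectionally against DMSO baseline; parallel SRB staining assessed cytotoxicity, with 3C proliferation read by SRB at 48 h.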

[7] = read-out: Interleukin-8 (IL8), CXCL8 (gene 3576); assay: BSK_3C_IL8: BioMAP Diversity Plus: 3C Assay for Interleukin-8 (IL8) Biomarker Activity (AID 2283020); settings: primary human endothelial cells (HUVEC); actives raise or lower the signal
Outline: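 HUVEC, 3C stimulation; 24 h compound exposure; IL-8 read by ELISA; gain or loss of signal fitted relative to DMSO control.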

[8] = read-out: Monokine induced gamma interferon (MIG), CXCL9 (gene 4283); assay: BSK_3C_MIG: BioMAP Diversity Plus: 3C Assay for Monokine induced gamma interferon (MIG) Biomarker Activity (AID 2283021); settings: primary human endothelial cells (HUVEC); actives raise or lower the signal
Outline: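 HUVEC, 3C system; 24 h chemical exposure; MIG by ELISA; bidirectional fit vs DMSO baseline.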

[9] = target: human Vitamin D Receptor (VDR), VDR (gene 7421) (UniProt P11473); assay: ATG_VDR_TRANS: Attagene TRANS-FACTORIAL HepG2 Assay for human Vitamin D Receptor (VDR) (AID 2283022; active = hit-call score of the fitted dose curve at least 0.9, where 1 is the maximum)
Sequence of human Vitamin D Receptor (VDR), VDR (gene 7421) (P11473 whole entry, looked up, the tested form may be a part): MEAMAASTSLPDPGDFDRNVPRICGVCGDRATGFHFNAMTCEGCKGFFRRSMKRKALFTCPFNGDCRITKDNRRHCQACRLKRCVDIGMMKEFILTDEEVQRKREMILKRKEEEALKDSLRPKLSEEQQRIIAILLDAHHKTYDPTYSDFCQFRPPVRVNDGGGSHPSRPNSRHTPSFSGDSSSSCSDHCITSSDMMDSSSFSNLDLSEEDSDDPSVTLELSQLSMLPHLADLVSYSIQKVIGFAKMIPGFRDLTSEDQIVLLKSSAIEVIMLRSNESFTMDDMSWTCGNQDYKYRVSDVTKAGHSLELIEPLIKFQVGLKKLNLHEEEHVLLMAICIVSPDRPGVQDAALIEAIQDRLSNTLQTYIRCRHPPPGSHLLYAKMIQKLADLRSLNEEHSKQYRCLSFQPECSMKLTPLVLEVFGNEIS
Outline: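 HepG2 cells were transiently transfected with GAL4-UAS reporter units and a chimeric VDR-Gal4 construct, then dosed for 24 hours. Reporter mRNA was quantified by RT-PCR, fluorescent labeling, HpaI digestion and capillary electrophoresis; gain of signal analysed vs DMSO.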

[10] = BSK_3C_SRB: Viability Assessment in the BioMAP Diversity Plus: 3C Assay (AID 2283023); settings: primary human endothelial cells (HUVEC);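 also: fitted both ways against DMSO so a hit may be signal rise or drop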
Outline: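 Human umbilical vein endothelial cells in the 3C system, treated 24 h. Total protein measured by 0.1% sulforhodamine B staining after 10% TCA fixation, read at 560 nm; bidirectional fit versus DMSO.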

[11] = read-out: Matrix Metallopeptidase 1 (MMP1), MMP1 (gene 4312); assay: BSK_BE3C_MMP1: BioMAP Diversity Plus: BE3C Assay for Matrix Metallopeptidase 1 (MMP1) Biomarker Activity (AID 2283024); settings: primary human bronchial epithelial cells; actives raise or lower the signal
Outline: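 ELISA read-out of MMP1 in human lung bronchial epithelial primary cultures, 24 h post-dose; bidirectional curve fit vs DMSO baseline, gain or loss of signal scored.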

[12] = read-out: Pselectin, SELP (gene 6403); assay: BSK_4H_Pselectin: BioMAP Diversity Plus: 4H Assay for Pselectin Biomarker Activity (AID 2283026); settings: primary human endothelial cells (HUVEC); actives raise or lower the signal
Outline: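 HUVEC, 24 h chemical exposure; P-selectin read by ELISA. Bidirectional curve fit vs DMSO baseline; gain or loss of signal scored.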

[13] = BSK_4H_SRB: Viability Assessment in the BioMAP Diversity Plus: 4H Assay (AID 2283027); settings: primary human endothelial cells (HUVEC);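 also: cells exposed to compound for 24 h before staining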
Outline: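 HUVEC, 24 h post-dose; 10% TCA fix, 0.1% SRB stain, A560 nm. Total protein = overt cytotoxicity, parallel to biomarker read. Bidirectional fit vs DMSO baseline.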

[14] = BSK_BE3C_SRB: Viability Assessment in the BioMAP Diversity Plus: BE3C Assay (AID 2283028); settings: primary human bronchial epithelial cells
Outline: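 Human bronchial epithelial primary cells in confluent culture, 24 h after chemical dosing; total protein by 0.1% SRB staining after 10% TCA fixation, read at 560 nm. Bidirectional fitting versus DMSO baseline.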

[15] = read-out: Thrombomodulin, THBD (gene 7056); assay: BSK_3C_Thrombomodulin: BioMAP Diversity Plus: 3C Assay for Thrombomodulin Biomarker Activity (AID 2283029); settings: primary human endothelial cells (HUVEC); actives raise or lower the signal
Outline: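 HUVEC, 3C conditions; compound 24 h; thrombomodulin by ELISA; bidirectional curve fit vs DMSO baseline; parallel SRB total-protein staining for cytotoxicity.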

[16] = read-out: Urokinase-type plasminogen activator receptor (uPAR), PLAUR (gene 5329); assay: BSK_4H_uPAR: BioMAP Diversity Plus: 4H Assay for Urokinase-type plasminogen activator receptor (uPAR) Biomarker Activity (AID 2283030); settings: primary human endothelial cells (HUVEC); actives raise or lower the signal
Outline: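 Human umbilical vein endothelial cells in the 4H system, 24 h after chemical dosing. Cell-surface uPAR measured by ELISA, fitted in both directions versus DMSO; cytotoxicity checked by SRB total protein in parallel cultures.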

[17] = read-out: Vascular endothelial growth factor receptor 2 (Homo sapiens) (UniProt P35968); assay: BSK_4H_VEGFRII: BioMAP Diversity Plus: 4H Assay for Vascular endothelial growth factor receptor 2 (VEGFR2) Biomarker Activity (AID 2283031); settings: primary human endothelial cells (HUVEC); actives raise or lower the signal
Outline: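 Primary human umbilical vein endothelial cells (4H system), 24 h exposure; cell-surface VEGFR2 measured by ELISA. Bidirectional fitting versus DMSO; cytotoxicity checked in parallel by SRB total-protein staining.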

[18] = BSK_3C_Vis: BioMAP Diversity Plus: 3C Assay for Morphology Visualization (AID 2283025); settings: primary human endothelial cells (HUVEC);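 also: fitted both ways so gain or loss versus DMSO counts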
Outline: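 HUVEC, 3C system; light microscopy of morphology at 24 h post-dose. Bidirectional fit vs DMSO baseline. Secondary readout, background-control function.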

[19] = target: human Retinoid X Receptor beta (RXRb), RXRB (gene 6257) (UniProt P28702); assay: ATG_RXRb_TRANS: Attagene TRANS-FACTORIAL HepG2 Assay for human Retinoid X Receptor beta (RXRb) (AID 2283013; active = hit-call score of the fitted dose curve at least 0.9, where 1 is the maximum)
Sequence of human Retinoid X Receptor beta (RXRb), RXRB (gene 6257) (P28702 whole entry, looked up, the tested form may be a part): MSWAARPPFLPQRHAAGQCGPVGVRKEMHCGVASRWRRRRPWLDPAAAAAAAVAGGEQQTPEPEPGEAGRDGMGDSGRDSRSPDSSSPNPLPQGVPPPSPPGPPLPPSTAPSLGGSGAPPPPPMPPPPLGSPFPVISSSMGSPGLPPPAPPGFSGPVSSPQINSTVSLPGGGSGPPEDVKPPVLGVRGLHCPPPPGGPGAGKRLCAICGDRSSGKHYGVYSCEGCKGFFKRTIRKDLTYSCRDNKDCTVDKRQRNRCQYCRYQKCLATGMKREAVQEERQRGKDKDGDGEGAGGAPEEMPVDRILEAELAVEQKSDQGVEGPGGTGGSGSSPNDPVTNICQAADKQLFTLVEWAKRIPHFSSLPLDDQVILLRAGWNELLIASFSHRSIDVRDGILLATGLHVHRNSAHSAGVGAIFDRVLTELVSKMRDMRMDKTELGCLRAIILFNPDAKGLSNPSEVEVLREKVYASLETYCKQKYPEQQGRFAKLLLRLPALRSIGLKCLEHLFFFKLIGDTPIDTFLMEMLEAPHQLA
Outline: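 Read-out: reporter mRNA induction via RT-PCR plus capillary electrophoresis fluorescence, analysed as signal increase relative to DMSO. Cells were human HepG2, transiently transfected with GAL4-UAS reporter constructs and chimeric receptor-Gal4 fusions, dosed for 24 h.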

[20] = target: human Thyroid Receptor alpha (THRa1), THRA (gene 7067) (UniProt P10827); assay: ATG_THRa1_TRANS: Attagene TRANS-FACTORIAL HepG2 Assay for human Thyroid Receptor alpha (THRa1) (AID 2283014; active = hit-call score of the fitted dose curve at least 0.9, where 1 is the maximum)
Sequence of human Thyroid Receptor alpha (THRa1), THRA (gene 7067) (P10827 whole entry, looked up, the tested form may be a part): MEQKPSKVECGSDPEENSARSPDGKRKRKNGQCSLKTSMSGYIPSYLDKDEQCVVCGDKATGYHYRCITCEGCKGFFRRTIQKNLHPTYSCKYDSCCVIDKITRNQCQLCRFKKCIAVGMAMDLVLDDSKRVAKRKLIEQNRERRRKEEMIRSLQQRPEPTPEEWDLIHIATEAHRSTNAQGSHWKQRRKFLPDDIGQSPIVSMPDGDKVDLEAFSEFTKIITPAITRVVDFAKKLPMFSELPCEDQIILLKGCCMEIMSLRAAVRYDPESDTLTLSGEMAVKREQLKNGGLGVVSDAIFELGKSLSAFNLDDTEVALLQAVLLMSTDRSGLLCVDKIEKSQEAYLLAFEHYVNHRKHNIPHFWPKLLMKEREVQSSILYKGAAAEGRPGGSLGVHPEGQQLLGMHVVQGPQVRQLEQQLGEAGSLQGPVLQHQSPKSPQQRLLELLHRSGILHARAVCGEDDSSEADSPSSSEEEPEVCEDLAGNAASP
Outline: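 HepG2 cells transiently transfected with chimeric NR-Gal4 and GAL4-UAS reporter units, dosed 24 h. Reporter mRNA quantified by RT-PCR, fluorescent labeling, HpaI digestion and capillary electrophoresis; gain-of-signal fit versus DMSO.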

Measured: AC50

Sequence of E-selectin (Homo sapiens) (P16581 whole entry, looked up): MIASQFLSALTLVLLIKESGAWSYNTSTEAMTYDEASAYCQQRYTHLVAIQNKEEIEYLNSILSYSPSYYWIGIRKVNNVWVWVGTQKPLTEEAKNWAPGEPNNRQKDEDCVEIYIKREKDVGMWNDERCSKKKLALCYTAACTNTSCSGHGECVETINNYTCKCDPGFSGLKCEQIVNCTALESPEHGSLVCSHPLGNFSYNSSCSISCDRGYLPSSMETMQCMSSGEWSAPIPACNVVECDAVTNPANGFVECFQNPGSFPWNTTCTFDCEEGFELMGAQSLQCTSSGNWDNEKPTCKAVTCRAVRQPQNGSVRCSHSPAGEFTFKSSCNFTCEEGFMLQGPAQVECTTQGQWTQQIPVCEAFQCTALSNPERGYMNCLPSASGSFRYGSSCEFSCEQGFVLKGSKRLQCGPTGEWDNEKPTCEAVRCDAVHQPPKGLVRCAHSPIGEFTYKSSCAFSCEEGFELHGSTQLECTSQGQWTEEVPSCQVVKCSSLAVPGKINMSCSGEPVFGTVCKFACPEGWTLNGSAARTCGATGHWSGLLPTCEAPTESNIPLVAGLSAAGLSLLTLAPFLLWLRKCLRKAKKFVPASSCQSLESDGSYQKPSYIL

CN1CCN(Cc2cc(-c3ccc4[nH]c(=O)oc4c3)co2)[C@@H](c2ccc(F)cc2)C1
active: [4] 17.6 µM | [5] 3.68 µM | [6] 27.6 µM | [10] 28.2 µM | [12] 17.6 µM | [16] 11.3 µM
inactive: [1] | [2] | [3] | [7] | [8] | [9] | [11] | [13] | [14] | [15] | [17]

NS(=O)(=O)c1cc2c(cc1Cl)NCNS2(=O)=O
inactive: [1] | [2] | [3] | [4] | [5] | [6] | [7] | [8] | [9] | [10] | [11] | [18] | [12] | [13] | [14] | [16] | [17]

CCCCN(CCCC)CCCC
inactive: [19] | [2] | [3] | [4] | [5] | [6] | [7] | [8] | [9] | [10] | [11] | [18] | [12] | [13] | [14] | [15] | [16] | [17]

CCCCCCCCCCCC(=O)OC
inactive: [1] | [2] | [3] | [4] | [5] | [6] | [7] | [8] | [9] | [10] | [11] | [18] | [12] | [13] | [14] | [16] | [17]

COc1ccc2c(c1)c(CC(=O)O)c(C)n2C(=O)c1ccc(Cl)cc1
inactive: [1] | [2] | [3] | [4] | [5] | [6] | [7] | [8] | [9] | [10] | [18] | [12] | [13] | [14] | [16] | [17]
active: [11] 7.79 µM

FC(F)(F)C(F)(F)C(F)(F)C(F)(F)C(F)(F)C(F)(F)CCI
inactive: [1] | [2] | [3] | [4] | [5] | [6] | [7] | [8] | [10] | [11] | [18] | [12] | [13] | [14] | [16] | [17]

CC(=O)OCCOCCOCCOC(C)=O
inactive: [20] | [2] | [3] | [4] | [5] | [6] | [7] | [8] | [10] | [11] | [18] | [12] | [13] | [14] | [15] | [16] | [17]

Cc1c(C(=O)O)c(O)cc2c1C(=O)c1c(O)c([C@@H]3O[C@H](CO)[C@@H](O)[C@H](O)[C@H]3O)c(O)c(O)c1C2=O
inactive: [2] | [3] | [4] | [5] | [6] | [7] | [8] | [9] | [10] | [11] | [18] | [12] | [13] | [14] | [16] | [17]
